Laboratory results as given in PubChem BioAssay AID686979 (National Center for Advancing Translational Sciences (NCATS), 2013).
About 50,000 (12%) of roughly 420,000 compounds were called active. About 26% were inconclusive and are not listed. This is one part of a sample in which actives are shown more often than they occur. Calls come from the whole dose curve; as a rule, active = well fitted inhibition curve with a large enough effect; inconclusive = small, poorly fitted or top-dose-only effect; inactive = flat fitted curve, though single readings scatter.

Experiment: qHTS for Inhibitors of human tyrosyl-DNA phosphodiesterase 1 (TDP1): qHTS in cells in presence of CPT; note: nearly all actives have a fitted effect of over 55% in size
Settings: chicken DT40 Tdp1-/-;hTDP1 cells + 20 nM CPT, ATP luminescence, 48 h; series mostly up to 46.2 µM; activity change, negative = growth inhibition: at the top concentration
Excerpt: Human tyrosyl-DNA phosphodiesterase 1 (TDP1) is a novel repair gene, and we propose to use it as a new target for anticancer drug development. TDP1 is not an essential protein, but under treatment with topoisomerase I poison (camptothecin: CPT), TDP1 works as a critical factor for cell survival. To directly identify novel TDP1 inhibitors active in a cellular environment, we have knocked-out the Tdp1 gene in chicken DT40 cells (Tdp1-/-) and generated a complemented counterpart cells that contains a stable transfection of the human TDP1 gene (Tdp1-/-;hTDP1 cells). For the primary screen, Tdp1-/-;hTDP1 cells will be exposed to small molecules in the presence or absence of CPT, and their growth kinetics will be evaluated after 48 hours by measuring ATP activity. […] The hit compounds will then be evaluated in the presence or absence of CPT using Tdp1-/- cells. […] In tertiary assays, biochemical gel-based assays will be used to assess whether the hit compounds specifically target TDP1. To this end, we have screened this cell line against the MLSMR in two primary screens. In one screen we add CPT and in the other we screen in the absence of CPT; this AID represents the screen where CPT was present. NIH Chemical Genomics Center [NCGC] NIH Molecular Libraries Probe Centers Network [MLPCN] MLPCN Grant: MH095538 Assay Submitter (PI): Yves Pommier, NCI
DT40-hTDP1 cells with 20 nM Camptothecin (add 20 microL of 1 mM CPT stock in 1 L of cell culture medium) were dispensed at 400 cells/5microL/well in tissue culture treated 1536-well white wall/solid bottom assay plates (Greiner Bio-One North America, NC, U.S.A.) using a Multidrop Combi 8 channel dispenser (Thermo Fisher, Waltham, MA, USA). 23 nL compounds and controls were transferred using the pin tool (Kalypsys, San Diego, CA, USA) to the assay plates. The assay plates were then incubated at 37 masculineC for a minimum 48 hr. Three microL of Cell Titer Glo solution was added to the plates and incubated at RT in dark for 30 min. Luminescence was read using ViewLux (Perkin Elmer) with 1 sec exposure slow speed, high gain and 2x binning.
% is set by controls: 0 for no effect and ±100 for the full control effect; potency is the fitted concentration of half-maximal effect.

SMILES	activity change, negative = growth inhibition	Potency
O=C(NCc1cccnc1)c1cccnc1Sc1ccc(Cl)cc1	14.9% (inactive)	–
CCOc1ccc(N(CC(=O)Nc2ccccc2F)S(=O)(=O)c2c(C)[nH]c(=O)[nH]c2=O)cc1	-10% (inactive)	–
COc1ccccc1C(=O)Nc1ccnn1C1CCN(C(=O)C(C)(C)C)CC1	-7.39% (inactive)	–
O=C(O)c1ccccc1-c1ccccc1C(=O)NCCc1ccccc1	13.9% (inactive)	–
CN(CC(=O)Nc1c(Cl)cccc1Cl)C(=O)CNC(=O)C1CCCCC1	-1.71% (inactive)	–
Cc1ccccc1Cn1nc(C)c(NC(=O)C(F)(F)F)c1C	7.52% (inactive)	–
CCC(C)[C@H](NC(=O)N1c2ccccc2NC(=O)[C@@H]1C(C)C)C(=O)N[C@@H](Cc1ccccc1)C(=O)O (stereo partly drawn)	10.8% (inactive)	–
CC(CCN1CCN=C1N(C)C)c1ccccc1 (stereo not drawn)	-1.58% (inactive)	–
Cc1nn(CC(=O)N/N=C/c2ccc(F)cc2)c(C)c1[N+](=O)[O-]	8.62% (inactive)	–
CC1(C(=O)NS(=O)(=O)c2ccccc2)CCN1C(=O)C/C=C/c1ccccc1 (stereo not drawn)	-13.3% (inactive)	–
O=C(CSc1ccsc1[N+](=O)[O-])N1CCCCC1	5.2% (inactive)	–
COc1ccc(N2CCN(c3nc(-c4ccccc4F)nc4ccccc34)CC2)cc1	–	20.6 µM (active)
O=C(COc1ccc2ccc(=O)oc2c1)NCC(O)c1ccccc1 (stereo not drawn)	9.18% (inactive)	–
COc1ccc(NC(=O)Cn2c(-c3ccc(OC)cc3)cn(-c3ccc(C)cc3)c2=O)cc1	-0.508% (inactive)	–
COc1cc(NS(=O)(=O)c2ccc3ccccc3c2)c2ncccc2c1	–	8.2 µM (active)
CC[C@]12c3[nH]c4cc(CCC(=O)N(C)C)ccc4c3CCN1C(=O)[C@@H](CC(=O)NCCCN(C)C)C[C@@H]2C(=O)N1CCN(C(=O)c2ccco2)CC1	1.51% (inactive)	–
CCC(=O)c1ccc(OCC(=O)Nc2ccc3nc(C)sc3c2)cc1	–	16.4 µM (active)
COc1cccc(CNC(=O)C2CC(=O)N(C3CCCCCCC3)C2)c1 (stereo not drawn)	-25.5% (inactive)	–
CCNc1ncc2nc(CCc3ccccc3)c(=O)n(-c3ccc(OC)cc3)c2n1	9.73% (inactive)	–
N#Cc1ccc(C(=O)Nc2nc(-c3cccs3)c(C(=O)C(F)(F)F)s2)cc1	–	1.64 µM (active)
Cc1ccc(CSCCNC(=O)CN(c2ccc(F)cc2)S(C)(=O)=O)cc1	-6.25% (inactive)	–
COc1ccc(C)cc1N(C)C(=O)c1c(C)oc2ncnc(N3CCOCC3)c12	24.5% (inactive)	–
COc1ccc(CCOC(=O)CNC(=O)c2ccc(Cl)cc2Cl)cc1	2.02% (inactive)	–
CC1(C)CC(=O)C(CC(=O)N2CCC(Cc3ccccc3)CC2)C(=O)C1	-0.242% (inactive)	–
Cc1oc2ncn(CC(C)C)c(=O)c2c1C(=O)N1CCN(c2ccccc2F)CC1	3.61% (inactive)	–
Cn1c(=O)c2c(nc(NCCc3ccccc3)n2Cc2ccccc2)n(C)c1=O	–	5.8 µM (active)
C=CCC1(CC=C)CCCN1C(=O)CC1C(=O)NCCN1Cc1ccccc1OC (stereo not drawn)	-23.7% (inactive)	–

SMILES	activity change, negative = growth inhibition	Potency
COc1ccc(C)cc1NC(=O)CCCN1C(=O)NC(C)(C)C1=O	-10.6% (inactive)	–
CCOc1ccccc1N(CC(=O)Nc1ccccc1C(=O)OC)S(C)(=O)=O	-2.34% (inactive)	–
N#C/C(=C\c1ccccc1)c1n[nH]c(Cn2cncn2)n1	-9.22% (inactive)	–
Cc1ccc2cc(CCNC(=O)c3c(-c4ccccc4Cl)noc3C)c(=O)[nH]c2c1	–	23.1 µM (active)
CCN1CCN(C(C(=O)NC2CCCC2)c2cc3c(cc2[N+](=O)[O-])OCO3)CC1 (stereo not drawn)	-1.98% (inactive)	–
Cc1ccc(NC(=O)Cc2nc(COC(=O)C(C)NS(=O)(=O)c3ccc(C)cc3)cs2)cc1 (stereo not drawn)	-12.3% (inactive)	–
O=c1c2cc(-c3ccccc3)sc2nc2n1N=C(c1cccs1)CS2	–	16.4 µM (active)
COc1ccc(NC(=O)c2oc3ccc(S(=O)(=O)N4CCOCC4)cc3c2C)cc1	–	11.6 µM (active)
C=CCn1c(=O)c(C(=O)Nc2ncccc2O)c(O)c2ccccc21	20.6% (inactive)	–
Cc1ccc2c(=O)cc(C(=O)Nc3sc4c(c3C(=O)NCc3cccnc3)CCCC4)oc2c1	3% (inactive)	–
Cn1cccc1/C=N/NC(=O)c1ccc(OC(F)(F)C(F)F)cc1	-5.47% (inactive)	–
CCOC(=O)c1cnc2c(c(C)nn2CC)c1Cl	5.09% (inactive)	–
CS(=O)(=O)c1ccc2nc(NC(=O)C3C4C=CC(C4)C3C(=O)O)sc2c1 (stereo not drawn)	-6.9% (inactive)	–
CCc1nc2c(OCC(N)=O)cccn2c1N(C)C(=O)c1ccc(OC)cc1	-52.9% (inactive)	–
O=C(O)c1ccccc1-c1cccc2nncn12	-17.6% (inactive)	–
Cc1ccc(NC(=O)C(C)Sc2nnc(C3CC3)n2C2CC2)cc1S(=O)(=O)N1CCOCC1 (stereo not drawn)	-20.8% (inactive)	–
O=C(COC(=O)COc1cc(Cl)c(Cl)cc1Cl)NC1CC1	-17.8% (inactive)	–
CCc1noc(C)c1C(=O)NCCN1Cc2cc(OC)ccc2OC(CC)C1 (stereo not drawn)	-8.71% [at 9.04 µM] (inactive)	–
COc1ccc(-c2nn(-c3ccccc3)cc2/C=N/Nc2ccccn2)cc1OC	–	7.31 µM (active)
O=C(NNS(=O)(=O)c1ccc(F)cc1)C1CCCCC1	2.3% (inactive)	–
COc1ccccc1-c1cnn2c(N3CCOCC3)cc(C)nc12	10.4% (inactive)	–
CCOC(=O)c1c(NC(=S)Nc2ccccc2C)sc2c1CCC2	-2.49% (inactive)	–
O=C(COC(=O)c1ccccc1Br)Nc1nnc(-c2ccccc2)o1	-6.82% (inactive)	–
COc1cccc2c1C(=O)c1c(O)c3c(c(O)c1C2=O)CC(O)(C(C)=NNC(=O)c1ccc(Cl)c(Cl)c1)CC3OC1CC(N)C(O)C(C)O1 (stereo not drawn)	–	0.164 µM (active)
O=C(Nc1ccccc1)C1CC(=O)n2c(nc3ccccc32)N1 (stereo not drawn)	-4.62% (inactive)	–
O=C(NCCOc1ccccc1)c1ccccc1	1.35% (inactive)	–
